Assay outcomes: PubChem BioAssay, several laboratories
This is a sample that favours compounds with a hit; in the whole collection about 2.3% have one here.
M18AAP inhibitor – PfM18AAP enzyme inhibition; recombinant PfM18AAP, H-Glu-NHMec fluorogenic cleavage; inhibition, % at 7.35 µM; actives 1.2% (n = 290,000); AID 1822;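 active = inhibition above the campaign mean inhibition over all tested compounds plus 3 SD, cut at about 28% in these data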;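 note: 0% = plate median of test compound wells and 100% = 2 mM ZnCl2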
Rce1 inhib – inhibitors of yeast Ras-converting enzyme. yeast membranes, quenched prenylated peptide cleavage fluorescence. calls only. actives 0.27% (n = 290,000). AID 2563;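 active = fall in fluorescence gain of 50% or more versus controls, with final raw signal at or below 3038400; inconclusive = same 50% fall but final raw signal above 3038400; inactive = fall in fluorescence gain under 50%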;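 note: plate controls were neutral control wells for no effect and wells lacking membranes for full effect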
Target sequence (Q03530 whole entry, looked up): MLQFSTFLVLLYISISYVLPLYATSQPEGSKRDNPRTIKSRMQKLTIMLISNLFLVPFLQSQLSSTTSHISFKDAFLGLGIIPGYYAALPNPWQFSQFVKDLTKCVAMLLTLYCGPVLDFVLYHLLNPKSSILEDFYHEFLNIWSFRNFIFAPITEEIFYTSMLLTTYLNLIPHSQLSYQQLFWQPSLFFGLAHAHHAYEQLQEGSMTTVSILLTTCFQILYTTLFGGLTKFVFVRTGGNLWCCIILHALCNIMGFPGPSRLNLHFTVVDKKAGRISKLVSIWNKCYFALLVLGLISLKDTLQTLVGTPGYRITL
DNA FID counter – counter-screen for HCV NS3 helicase inhibitors: DNA intercalator displacement; DNA fluorescent intercalator displacement, fluorescence; inhibition, % at 7.9 µM; actives 0.17% (n = 290,000); in the data active = inhibition above about 37%;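 note: 0% = vehicle and 100% = reference compound; higher means more ethidium bromide displaced from hairpin DNA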
Kir21 inh – Kir2.1 (mouse) channel inhibition | P35561 | HEK293-Kir2.1, FluxOR thallium flux fluorescence; active compounds read low | B-score at 10 µM | actives 0.85% (n = 310,000) | AID 1672;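 active = fluorescence ratio B-score at or below minus 3 SD of library scores, with starting-brightness B-score within 2 SD, cut at about -4.2 in these data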;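 note: channel flux triggered by added potassium and thallium sulfate stimulus; B-score of peak minus minimum fluorescence over baseline after thallium stimulus; more negative B-score means stronger Kir2.1 block with less thallium influx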
* = called active by the depositor; i = inactive; ? = inconclusive; · = no result given; + = active, no number.

SMILES | M18AAP inhibitor | Rce1 inhib | DNA FID counter | Kir21 inh
O=C(Nc1ccon1)Nc1cccc(Cl)c1Cl | -5 | i | -1 | -2.2
Cc1cc2c(cc1C)/C(=N/NC(=O)c1ccccn1)CCC2 | -7 | i | -5 | 1
O=C(NCCNCc1ccc(F)cc1)c1ccco1 | -2 | i | 7 | -1.4
CC(NC(=O)Nc1ccc(O)cc1)(C(F)(F)F)C(F)(F)F | 4 | i | -15 | -1.2
CC(C)c1c(C(=O)N/N=C2\CCc3ccccc32)nnn1-c1nonc1N | 3 | i | -30 | 1.2
Cc1[nH]c2ccccc2c1SCC(=O)N1CCCc2ccccc21 | 0 | i | -19 | -7.8*
Cc1ccc(C2=NN=C(NC(=O)CSc3nncn3C)SC2)cc1 | 54* | i | -48 | 0.36
COc1cccc(NC(=O)CN(C)C(=O)CC2CC3CCC2C3)c1 (configuration not stated) | · | i | · | 0.25
COc1ccc(Cl)cc1NS(=O)(=O)c1c(C)[nH]c(=O)[nH]c1=O | 1 | i | -3 | 0.94
O=c1c(CN2CCN(Cc3ccccc3F)C(CCO)C2)coc2ccccc12 (configuration not stated) | -7 | i | -3 | 0.11
Brc1ccccc1OCCOCCOc1cccc2cccnc12 | 3 | i | -27 | -4.5*
C=C1CCc2c([nH]c3ccc(OCC(C)C)cc23)C1=O | 4 | i | -17 | -0.09
CCC(NC(=O)c1oc2ccccc2c1COC)c1ccc(OC)cc1 (configuration not stated) | -7 | i | -40 | -5.7*
COc1ccc(C(C#N)=C2C=CC(=NO)C=C2)cc1 | 29* | i | 4 | -1
CC(C)(C)C(=O)Nc1c2c(nn1-c1ccccc1)CSC2 | 0 | i | -12 | 0.49
N=c1oc2cc(O)ccc2cc1C(=O)Nc1nc2ccccc2s1 | 10 | + | 2 | -0.88
COC(=O)C1=C(C)N(Cc2ccccc2)C(=NCC(C)C)N[C@H]1c1ccccc1 | 2 | i | 18 | -8.2*
O=C(/C=C/c1ccccc1)C1=C(O)C(=O)N(CCO)C1c1cccc([N+](=O)[O-])c1 (configuration not stated) | -3 | i | -18 | 0.66
CN1CCc2cc3c(c4c2[C@H]1[C@H](O)c1ccccc1-4)OCO3 | 23 | i | 97* | -1.1
O=C(Nc1ncccn1)c1ccc([N+](=O)[O-])cc1[N+](=O)[O-] | · | i | · | 0.77
Cc1cc2[nH]c3c(c[n+](C)c4ccccc34)c2cc1C | 1 | i | 64* | -7.8*
O=C(Nc1ccccc1N1CCOCC1)c1cc2ccccc2o1 | 7 | · | -30 | 1.7
COc1ccc2[nH]c(=O)c(CN(C(=O)C(C)C)c3ccccc3OC)cc2c1 | -4 | i | -35 | -0.04
Fc1ccc(CNc2ccc(N3CCN(Cc4ccccc4)CC3)cc2)cc1 | -28 | i | 12 | -7.1*
Cc1ccc2c(c1)c1c3n2CCN(C(=O)CCl)C3CCC1 (configuration not stated) | 3 | i | -1 | -8.8*
SMILES | M18AAP inhibitor | Rce1 inhib | DNA FID counter | Kir21 inh
Cc1cc(C)c2nc(N3CCC(C(=O)NCCCN4CC(C)CC(C)C4)CC3)sc2c1 (configuration not stated) | -5 | i | 21 | -6.8*
CCOc1ccc(N(CC(=O)NC2CC3CCC2C3)S(=O)(=O)c2ccc(C)cc2)cc1 (configuration not stated) | -1 | i | -61 | 0.05
CCN(CC)S(=O)(=O)c1ccc(N2CCOCC2)c(NC(=S)NC(=O)c2ccco2)c1 | 13 | i | -35 | -2.8
COC(=O)c1ccc(CNC(=O)C(NC(=O)c2ccco2)C(C)C)cc1 (configuration not stated) | 0 | i | -6 | -0.47
Cc1cc(Cl)ccc1OCC(=O)Nc1ccccc1N1CCOCC1 | -6 | · | -6 | -4.1
O=[N+]([O-])c1ccc(-c2cnc(SC(c3ccccc3)c3ccccc3)[nH]2)cc1 | -1 | + | 9 | -0.69
CCC(C)NCCOCCOc1ccc(Cl)c2ccccc12 (configuration not stated) | -4 | i | 51* | -9.7*
COc1ccc(CCNC(=O)c2cc3c(=O)n4ccccc4nc3n(CCCN3CCOCC3)c2=N)cc1OC | 2 | i | 46* | 0.13
Cc1ccc(/C=N/n2cnc3sc(C)c(C)c3c2=O)o1 | 2 | i | 0 | 0.7
CC(C)(C)c1ccc(/C=N/n2cnnc2)cc1 | -5 | i | -3 | 0.51
COc1ccc(CNC(=O)c2cc3cccc(O)c3oc2=N)cc1 | 29* | i | -2 | 0.67
Cn1c(=O)c2[nH]c(-c3ccccc3)c(O)c2n(C)c1=O | 58* | i | -5 | -2.3
CN(C)CCn1c2ccccc2c2nc3ccc([N+](=O)[O-])cc3cc21 | -2 | i | 48* | -0.23
Cc1cc(=O)oc(C)c1C(=O)Nc1ccc(F)cc1 | 0 | i | -13 | -1.4
